Results filed as inconclusive are left out. Where a call stands in place of a potency, no number is given. Activity calls are given as the source filed them. The call rests on the fitted dose curve; in most records, active means well fitted activation curve with a large enough effect; inconclusive means small, poorly fitted or top-dose-only effect; inactive means flat fitted curve, though single readings scatter.

A short description of this assay: qHTS for Inhibitors of Cell Surface uPA Generation: FP59 Counterscreen for Cherry-picked Compounds. The conditions noted are these: FP59 anthrax toxin cytotoxicity counterscreen, cells; series mostly up to 115 µM. A general note: qHTS replaces the single test concentration by a dilution series.
Consider `Cc1c(C(=O)N2CCN(S(=O)(=O)c3cccs3)CC2)oc2ccc(F)cc12`, for which the Potency result was “inactive”.

Turning to `COc1ccc(OC)c(NC(=O)C2CCCN2C(=O)C2CCC(C)CC2)c1` (stereo not given), the Potency result was “inactive”.

Regarding `O=C(C1CCN(c2nnc(N3CCCC3=O)s2)CC1)N1CCN(c2cccc(C(F)(F)F)c2)CC1`, the Potency result is “inactive”.

In the case of `O=C(NC1CCCCC1)C(c1ccco1)N(C(=O)c1csnn1)c1cccc(Cl)c1` (stereo not given), the Potency result was “inactive”.

Regarding `COC(=O)c1ccc(N2CCN(c3ccccc3)CC2)c(NC(=O)C2CC2)c1`, the Potency entry was “inactive”.

Consider `Cc1ccccc1C(=O)NCC(=O)Nc1ccc(C)c(S(=O)(=O)N2CCCCCC2)c1`, for which the Potency result was “inactive”.

As to `CC(=O)c1c(C)n(-c2ccccc2Br)c2ccc(O)cc12`, the Potency entry was “inactive”.

For the molecule `CC(C)CNC(=O)COC(=O)CCC(=O)c1cccs1`, the Potency entry was “inactive”.

In the case of `CCN(CC)c1c([N+](=O)[O-])c(=O)sc2ccccc12`, the Potency entry is “inactive”.

Turning to `CCCCCCCCCOC(=O)C1N2C(=O)[C@@H](NC(=O)COc3ccccc3)[C@H]2SC1(C)C` (stereo not given in full), the Potency entry was “inactive”.

`O=C1CCCc2ccccc2N1Cc1ccc(F)cc1`: the Potency result was “inactive”.

For the molecule `O=C(COc1ncnc2sccc12)Nc1cccc(S(=O)(=O)N2CCCC2)c1`, the Potency result is “inactive”.

For `Cc1ccc(CN2CCN(Cc3cc4ccccc4o3)CC2CCO)cc1` (stereo not given), the Potency result is “inactive”.

Consider `Cc1ccc2[nH]c(CN3CCN(C)C(CCO)C3)c(C)c2c1` (stereo not given), for which the Potency entry is “inactive”.

For `CCCn1nnc(NC(=S)NC(=O)c2ccccc2OC)n1`, the Potency result was “inactive”.

`COC(=O)C1C(=O)c2c([nH]c(C(=O)OC3CCCCC3)c2C)CC1C` (stereo not given): the Potency entry is “inactive”.

As to `O=C(CNC(=O)c1ccc(Br)o1)NNC(=O)c1ccccc1`, the Potency result was “inactive”.

For `COc1ccc(N(C(C)C(=O)NN=C2CCCC2)S(C)(=O)=O)cc1` (stereo not given), the Potency result is “inactive”.

For `COC(=O)[C@]1(Cc2ccccc2)N[C@H](CN(C)C(=O)Nc2ccccc2)[C@@H]2C(=O)N(Cc3ccccc3)C(=O)[C@@H]21`, the Potency result is “inactive”.

For the molecule `CCC1=NN(C(=O)C(=O)Nc2ccc(OC)cc2)C(O)(C(F)(F)F)C1` (stereo not given), the Potency entry was “inactive”.

With `Cc1ccc(-n2ncc(C(=O)NC3CC3)c2C2CCN(C(=O)OC(C)(C)C)CC2)cc1`, the Potency entry is “inactive”.

`COc1ccccc1N1CCN(CC(=O)c2c(C)[nH]c3ccccc23)CC1`: the Potency entry was “inactive”.

Consider `O=C(CN1CCCC1)Nc1cccc(Cl)c1Cl`, for which the Potency entry is “inactive”.

`C=CCOC(=O)C1=C(C)NC(C)=C(C(=O)OCC=C)C1c1cn(-c2ccccc2)nc1-c1ccco1`: the Potency result is “inactive”.

Consider `COc1cc2c(cc1OC)CN(C(=O)c1ccc(-c3ccccc3)cc1)CC2`, for which the Potency result is “inactive”.

Take `CN(CC(=O)NCc1ccco1)CC(=O)Nc1c(Cl)cccc1Cl`: the Potency entry is “inactive”.

Regarding `COc1cc(CN2CCNC(=O)C2CC(=O)NCCCC2CCCC2)cc(OC)c1` (stereo not given), the Potency result is “inactive”.

Turning to `N#C/C(N=Nc1ccccc1O)=N\Nc1ccccc1O`, the Potency result was “inactive”.

In the case of `CC1C2=C(CC(C)(C)CC2=O)NC2=C1C(=O)CC(C)(C)C2`, the Potency result is “inactive”.

As to `Cc1ccc(S(=O)(=O)NC(=O)Nc2nccs2)cc1`, the Potency entry was “inactive”.

Consider `Cc1ccc(Cl)cc1NC(=O)c1ccccc1OCC(=O)N1CCOCC1`, for which the Potency entry was “inactive”.

Regarding `C[C@@H](C(=O)Nc1ccc2ccccc2c1)[C@@H]1C[C@@]1(C)[C@@H](NC(=O)c1cccnc1)c1ccccc1`, the Potency result is “inactive”.

In the case of `Cc1nc([N+](=O)[O-])cn1CCCCN1C(=O)c2ccccc2C1=O`, the Potency entry is “inactive”.

As for `COC(=O)[C@]1(Cc2ccccc2)N[C@H](CN(C)C(=O)c2ccccc2)[C@@H]2C(=O)N(Cc3ccccc3)C(=O)[C@@H]21`, the Potency entry was “inactive”.

In the case of `Cc1cccc(N2CCN(Cc3ccc(Br)o3)CC2)c1C`, the Potency result is “inactive”.

`CCC(C(=O)NCc1ccc(C)cc1)c1ccccc1` (stereo not given): the Potency result is “inactive”.

Take `CCN(c1ccc(OC)cc1)S(=O)(=O)c1ccc2c(c1)NC(=O)CS2`: the Potency entry was “inactive”.

On to `CN1CCN(C2=Nc3ccccc3Oc3ccc(Cl)cc32)CC1`, for which the Potency result is “inactive”.

On to `CC(NC(=O)C1CCC(C(=O)NC(C)c2ccccc2)CC1)c1ccccc1` (stereo not given), for which the Potency entry was “inactive”.

`Cc1nc(SCC(=O)NCCN2C(=O)CSC2=O)nc(C)c1C`: the Potency result was “inactive”.

(Values after PubChem BioAssay AID720517 (National Center for Advancing Translational Sciences (NCATS), 2013).)
